# Screens deposited in PubChem BioAssay by The Scripps Research Institute Molecular Screening Center.
# MITF primary: human MITF inhibition, primary screen. 650,000 tested, 0.91% active. O75030. AlphaScreen MITF homodimerization, bead proximity signal. inhibition, % at 2.6 µM; in the data active means inhibition above about 50%;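 further: 0% = vehicle wells with protein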
# GPR151 activ: human GPR151 activation. PathHunter beta-arrestin GPR151 cells, luminescence. activation, % at 11.2 µM. 650,000 tested, 1% active. AID 1508602; in the data active means activation above about 4.9%;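 further: 0% = median of compound wells and 100% = cells with positive control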
# Target sequence (Q8TDV0 whole entry, looked up): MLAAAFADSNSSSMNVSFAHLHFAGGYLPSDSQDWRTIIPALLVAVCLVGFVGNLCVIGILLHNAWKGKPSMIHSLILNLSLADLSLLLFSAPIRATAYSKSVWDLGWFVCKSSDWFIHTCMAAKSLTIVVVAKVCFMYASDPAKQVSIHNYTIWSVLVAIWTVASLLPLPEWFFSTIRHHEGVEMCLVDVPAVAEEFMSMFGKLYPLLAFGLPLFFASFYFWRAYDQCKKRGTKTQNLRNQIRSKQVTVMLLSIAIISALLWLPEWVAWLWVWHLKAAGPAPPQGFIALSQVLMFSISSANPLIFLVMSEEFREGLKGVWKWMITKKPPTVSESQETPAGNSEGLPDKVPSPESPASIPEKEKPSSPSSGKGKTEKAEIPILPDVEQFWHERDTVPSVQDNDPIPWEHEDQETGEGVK
# TEAD-YAP inh: TEAD-YAP interaction inhibition. HEK-TIYL cells, TEAD-Gal4/YAP UAS-luciferase luminescence. inhibition, % at 9.12 µM. 640,000 tested, 1.4% active. AID 1259422; in the data active means inhibition above about 32%;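 further: 0% = median of test compound wells and 100% = reference inhibitor wells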
# FBW7 act: human FBW7 E3 ligase activation, primary screen; Q969H0; AlphaScreen FBW7–phospho-cyclin E peptide binding, activator screen; normalized activity (activation), % at 26.1 µM; 650,000 tested, 0.13% active; AID 1259310; in the data active means normalized activity above about 1.9%;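 further: purified mutant Fbw7 with reduced substrate affinity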
# GPR151 conf act: human GPR151 activation, confirmation screen | AID 1508609 | shares compounds with GPR151 activ | activation, % at 11.2 µM | GPR151 PathHunter beta-arrestin cells, luminescence, 90 min; % of EA-reagent control over plate median | 6,700 tested, under 10 active;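 active means mean percent activation across replicates above the confirmation screen cutoff of 4.91%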
# GPR119 counter: counter-screen for GPR151 activators: effect on human GPR119; GPR119 PathHunter beta-arrestin cells, luminescence, 90 min; 0 = compound-well median, 100 = enzyme-acceptor control; shares compounds with GPR151 activ; AID 1508611; activation, % at 11.2 µM; 6,700 tested, 0.3% active;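 active means mean percent activation in the counterscreen above 29.09%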;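 further: counterscreen on off-target GPR119 to flag nonselective hits from the GPR151 activator screen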
# * marks the source's active call; other numbers are inactive results; nt = no result shown; ! = a repeat was not active. Shown are actives, neighbours in structure and some others; about 3.5% of the full set was active somewhere.
SMILES,MITF primary,GPR151 activ,TEAD-YAP inh,FBW7 act,GPR151 conf act,GPR119 counter
CC1CCc2nc(/C(C#N)=C/c3ccc([N+](=O)[O-])o3)sc2C1 (stereo not drawn),18,0,-8,0,nt,nt
CCC(=O)Nc1cccc(C(N)=O)c1,8,-1,-3,0,nt,nt
NN1C(=O)c2ccccc2NC1C1CC=CCC1 (stereo not drawn),16,20*,-11,1,-1,-9
O=[N+]([O-])c1ccccc1NCCNCCO,-1,7.9*,3,0,0,-2
COC1=C/C(=C/c2c(N)n3nc(-c4ccccc4C)sc3nc2=O)C=CC1=O,-8,-1,-11,0,nt,nt
CN(Cc1nc(-c2cccnc2)no1)S(=O)(=O)c1ccc2ccccc2c1,17,5.1*,-2,0,0,-5
O=C(Nc1cc(C(F)(F)F)cc(C(F)(F)F)c1)C1CC1,12,10*,4,0,-1,-22
CCOC(=O)c1sc(NC(=S)NC(=O)c2ccccc2F)nc1C,-1,-1,10,0,nt,nt
CCOC(=O)c1c(NC(=O)CSc2nnc3ccccn23)sc2c1CCCC2,11,6.8*,-2,0,1,6
CCOC(=O)N1CCN(C(=S)Nc2ccc(C)cc2)CC1,-2,6.0*!,-7,1,2,11
CC(=O)Nc1ccc(/C=C(\c2nc3ccccc3[nH]2)S(=O)(=O)c2ccccc2)cc1,6,6.6*,-3,0,0,3
Cn1c(=O)[nH]c(=O)c2c1nc(NCc1ccccc1)n2Cc1ccc(Cl)cc1,0,6.7*,0,0,1,-3
O=C(COc1ccccc1F)N1CCCCC1,10,2,-25,0,nt,nt
Cc1ccc2nc(C)c(C(=O)N3CCCC3)n2c1,-2,-1,5,0,nt,nt
Cc1ccccc1C(=O)Nc1ccc([N+](=O)[O-])cc1Cl,-3,3,-16,0,nt,nt
CC(C)(C)CN1CCNC(=O)C1CC(=O)NC1CCCCCCC1 (stereo not drawn),11,11*,-13,0,-1,-4
Cc1ccc(NCC(O)Cn2c(C)c(C)c3ccccc32)c(C)c1 (stereo not drawn),16,-1,-1,0,nt,nt
COc1cc(Nc2nc(Nc3ccc4c(c3)OCO4)c3ncn(Cc4ccc(C(F)(F)F)cc4)c3n2)cc(OC)c1OC,0,5.5*,-5,0,0,-1
COc1ccc(NC(=O)[C@H]2C=CCN2C(=O)c2ccco2)cc1,-5,-1,-10,0,nt,nt
C/C=C(\C)CN1CCc2nnc(CNC(=O)CCc3cccnc3)n2CC1,9,15*,5,0,0,-4
CCOC(=O)C1=C(C)N=c2s/c(=C\c3ccc(C(C)C)cc3)c(=O)n2C1c1ccc(OC)cc1 (stereo not drawn),-2,7.0*,-8,0,0,-2
CCOc1ncccc1C(=O)Nc1ccc(Nc2ccccc2)cc1,-5,0,-9,0,nt,nt
COC(=O)c1ccc(-n2nnnc2SCC(=O)N2CCOCC2)cc1,3,4.9*,-5,0,1,21
COc1ccc(N2C(=O)NC(=O)/C(=C/c3cccn3-c3cccc([N+](=O)[O-])c3)C2=O)cc1,15,4.9*,0,0,0,4
COc1cc(C(=O)NCc2cc(-c3ccccc3)on2)cc(OC)c1OC,0,6.2*,-2,0,-1,-17
SMILES,MITF primary,GPR151 activ,TEAD-YAP inh,FBW7 act,GPR151 conf act,GPR119 counter
Cc1ccc(N2C(N)=C(C#N)C(c3ccc(N(C)C)cc3)C3=C2CC(C)(C)CC3=O)cc1 (stereo not drawn),11,-1,3,0,nt,nt
Cc1nc2c(C(=O)NC3CCCC(C)C3C)cnn2c(C)c1Cc1cccc(Cl)c1 (stereo not drawn),6,6.5*,2,0,0,4
CC(C)N(C(=O)CSc1nnc(NC(=O)C2CCCCC2)s1)C(C)C,4,-1,-15,0,nt,nt
CCOC(=O)N1CCN(C(=O)Cn2nnnc2CN(C)C(C)C)CC1,-6,5.2*,6,0,-1,-5
CCOc1cc(N2CCN(C(=O)c3ccc(OC)c(OC)c3)CC2)nc(C)n1,6,1,2,0,nt,nt
COc1cc(-c2nc3ccccc3c(=O)n2NC(=O)/C=C/c2cccc(Cl)c2)cc(OC)c1OC,4,1,10,0,nt,nt
COc1ccc(-c2csc(NC(=O)COC(=O)c3ccc(OC)c([N+](=O)[O-])c3)n2)cc1,11,-1,-8,0,nt,nt
COC(CN(C)C(=O)c1cn2cc(C)sc2n1)OC,20,-2,-27,1,nt,nt
CC1(C)CC2CC(C)(CN2CC(O)COc2ccccc2)C1 (stereo not drawn),19,-2,-10,0,nt,nt
O=C(CCCn1nnc2ccccc2c1=O)NCc1ccco1,2,3,-5,0,nt,nt
CCCOc1ccc2c3c(c(=O)oc2c1)CCC3,2,7.9*,-1,0,0,-4
Cc1ccc(-c2[nH]ncc2CN(C)Cc2c(C)n[nH]c2C)cc1C,1,-2,7,0,nt,nt
CCOc1ccc(-c2cc(=O)c3cc(NC(=O)c4ccccc4Br)ccc3o2)cc1,-2,5.1*,-39,0,-1,-11
CCCCOc1ccc(OCCCC)c2c1NC1(N2)C(=O)Nc2ccc([N+](=O)[O-])cc21,5,5.1*,-9,0,1,2
OC(c1cccnc1)c1ccc2c(c1)CN(Cc1cccc(Cl)c1)CCO2 (stereo not drawn),1,41*,-10,0,1,-3
CCOC(=O)c1sc2nc(CS)[nH]c(=O)c2c1C (tested in a mixture with another compound),1,-1,-1,0,nt,nt
O=C1CCC([N+](=O)[O-])C(c2ccc3c(c2)OCO3)N1 (stereo not drawn),-6,7.7*,-2,0,0,13
COC(=O)C1=C(C)NC(=O)/C1=C\c1ccccc1OC,16,-1,-7,1,nt,nt
COc1ccccc1OCc1nnc(SCCN2CCOCC2)o1,-2,5.9*,7,0,1,7
COc1ccc(N2C(=O)C(=O)/C(=C(\O)c3ccc(F)cc3)C2c2ccc([N+](=O)[O-])cc2)cc1 (stereo not drawn),30,1,7,0,nt,nt
N#Cc1c(N)n[nH]c1CCCNc1ccc(C(=O)c2ccccc2)cc1[N+](=O)[O-],5,0,6,0,nt,nt
CC(=O)c1cccc(S(=O)(=O)NCC(F)(F)F)c1,-11,5.5*,-3,0,-1,6
Cc1ccc(-c2csc3ncnc(N4CCC(C(=O)O)CC4)c23)cc1,5,1,-9,0,nt,nt
CCOc1ccc(C(=O)Nc2ccc3c(c2)CCCN3C(=O)CC)cc1,11,1,-4,0,nt,nt
Cc1c(NC(=O)c2cc(-c3ccc(Cl)c(Cl)c3)on2)c(=O)n(-c2ccccc2)n1C,-10,8.5*,1,0,0,2
CS(=O)(=O)Oc1ccc(Cl)cc1/C=C1/N=C(c2cccs2)OC1=O,2,5.3*,-6,0,1,-3
c1ccc(CNc2nc(Nc3ccc(-n4ccnc4)cc3)nc3c2ncn3-c2ccsc2)cc1,9,5,2,0,nt,nt
